Data on 52 molecules can be found in ChEMBL document CHEMBL4513216, “Probing the Open Global Health Chemical Diversity Library for Multistage-Active Starting Points for Next-Generation Antimalarials” (ACS Infect Dis, 2020).

Hit rate of the full screen: of about 68,000 compounds, about 2,700 (4%) showed an effect of 50% or more. For the sample, strong results were picked, then their nearest neighbours and some compounds at random.

For this experiment, the system named is Plasmodium berghei. Description: Screen against P. berghei liver stage (PbLuc), transformed with Luciferase, at 2uM. The class given is functional, HepG2. As to conditions: tested at 2 uM.
For `CC1(C)CN(C(=O)c2occc2COc2cccc(C#N)c2)CCO1`, the INHIBITION is on record as -0.41%.

For the molecule `CS(=O)(=O)Cc1nc(CN2CC=C(c3ccccc3)CC2)cs1`, the INHIBITION was determined as -4.26%. Regarding `Cn1nc(COc2cncnc2)c2c1CCN(Cc1ccco1)C2`, the INHIBITION turned out to be 8.36%.

As to `Cn1ccnc1-c1cn(CCCc2csc(N)n2)nn1`, the INHIBITION was -21.39%.

Turning to `CC(C)Cc1cc(NC(=O)c2n[nH]c3ccccc23)n(C)n1`, the INHIBITION is on record as 64.16%. In the case of `Cc1cc(C)n(Cc2cc(C(=O)N3CCCC3c3ccccn3)n[nH]2)n1` (configuration not stated), the INHIBITION worked out at -15.08%. In the case of `CC(C)OCCCNC(=O)c1c(-n2cnnn2)sc2c1CCCC2` it was 49.57%; in that of `Cc1cccc(NC(=O)C2CCCN2C(=O)c2ccco2)c1C` (configuration not stated), 58.53%; in that of `CCN(CC)C(CNCc1ccc(C)o1)c1ccco1` (configuration not stated), 15.89%.

Regarding `O=C(COC1CCCC1)Nc1ncn(CC(=O)N2CCCCCC2)n1`, the INHIBITION is on record as 22.29%. In the case of `O=C(NCCc1nnc2n1CCC2)NCC1(c2ccccc2)CC1` it was -1.32%; in that of `COc1ccccc1CNC(C)c1ccc(-n2ccnc2)cc1` (configuration not stated), 18.85%. In the case of `Cc1ccc(CN[C@@H]2CO[C@H](CNS(=O)(=O)c3ccccc3)[C@H]2O)cc1` it was -6.18%; in that of `COc1cccc(CC2(C(=O)O)CCN(c3nccs3)CC2)c1`, 50.59%; in that of `Cc1cnn(C2CN(CCOc3ccc(C#N)cc3)C2)c1`, -22.06%. The value for `Cc1cc(C)nc(N2CCC(c3ccnc(N(C)C)n3)CC2)n1` was -42.91%.

For the molecule `CCn1cnnc1C1CCN(C(=O)c2c(C)oc(C)c2C)CC1`, the INHIBITION stood at -11.32%. `CC(=O)N1CCC(N2CCN3C(=O)N(Cc4ccccn4)C[C@H]3C2)CC1`: the INHIBITION was found to be 37.54%.

As for `OCC1(O)CCN(Cc2noc(-c3ccccc3)n2)CC1`, the INHIBITION stood at 26.3%.

Regarding `COc1ccc([C@@H]2CN(Cc3ccncc3)C[C@H]2c2cc[nH]n2)cc1`, the INHIBITION is given as -128.75%. In the case of `CN(C)C(=O)N1CC(C(=O)NCC2CC2)C2(CCOCC2)C1` (configuration not stated) it was 55.92%. Regarding `CC(C)c1nnc2n1CCN(C(=O)CN1Cc3ccccc3C1=O)C2`, the INHIBITION is 53.03%.

As to `N#Cc1c(Cl)nsc1NCc1cccnc1OC1CCCC1`, the INHIBITION was -59.9%. The value for `COCc1ccc(C(=O)N2CC[C@H](O)[C@@H](n3ccnc3)CC2)cc1` was -7.01%; that for `O=C1NCCCCC1NCc1csc(-c2ccc(F)cc2)n1` (configuration not stated) was 13.91%. In the case of `CCc1cc(CNC(=O)NCC(c2ccco2)N2CCCC2)[nH]n1` (configuration not stated) it was 42.11%; in that of `Cc1cc(C)n(C2CCCN(C(=O)c3cccc4[nH]ncc34)C2)n1` (configuration not stated), -15.33%; in that of `Cc1ccc(CN2CCn3c(CNC(=O)c4cccn4C)cnc3C2)s1`, -40.86%. The value for `Cc1nc(C)c(CN2CCOC(Cc3ccccc3Cl)C2)nc1C` (configuration not stated) was 63.37%; that for `O=C(Nc1ccc2c(c1)OCO2)N1CCN(CCc2ccccc2)CC1` was 20.76%. Regarding `COCCN1C[C@H]2CN(Cc3cccc(OC)c3)CCN2C1=O`, the INHIBITION is listed as 36.44%. In the case of `O=C(CC1CCN(c2cccnn2)CC1)Nc1cccnc1` it was 50.17%; in that of `CC(C)N(CCCNC(=O)C1CCOCC1)S(C)(=O)=O`, 18.14%; in that of `CCN1C[C@H]2C3(CCN(C(=O)NC(C)C)CC3)CC[C@@]2(C(=O)NC)C1`, 45.36%. The value for `CN1CCCN(C(=O)c2cnc(Cc3c(Cl)cccc3Cl)nc2O)CC1` was -116.99%. Turning to `O=C(c1cccnc1)N1CCN(c2ccnc3ccsc23)CC1`, the INHIBITION is on record as 4.52%. With `COC(=O)C(c1cc(F)ccc1F)N(C)C(=O)c1ccnc(C)n1` (configuration not stated), the INHIBITION is on record as -12.91%.

With `OC(CNc1ccc(Cl)cn1)CN1CCOCC1` (configuration not stated), the INHIBITION was 12.58%. For the molecule `CCOc1ccc(C(=O)N(C)Cc2nccn2CC(F)(F)F)cc1`, the INHIBITION is 52.57%. As for `O=C(NCCOCCO)[C@@]12CNC[C@@H]1CN(C1CCCC1)C2`, the INHIBITION is given as 45.82%. In the case of `O=C1CO[C@@H]2CN(Cc3ccncc3)C[C@H]2N1Cc1ccncc1` it was 31.76%; in that of `Cc1nc(C(=O)N2CCC(c3cc(CCO)n(C)n3)C2)co1` (configuration not stated), -13.45%; in that of `Cc1nnc(CN(C)C2CCCN(Cc3noc(C4CC4)n3)C2)o1` (configuration not stated), 62.13%. In the case of `CS(=O)(=O)NCc1ccc(NC(=O)CC2=CCCCC2)cc1` it was 35.9%; in that of `CCc1ccc(S(=O)(=O)N2CCCn3ncnc32)s1`, 13.38%; in that of `CN(Cc1ccco1)Cc1cnc2n1CCN(S(C)(=O)=O)CC2`, 9.1%. Regarding `CC1CN(C)c2ccccc2N(C(=O)c2ccc(=O)n(C)c2)C1` (configuration not stated), the INHIBITION is on record as 15.47%. In the case of `Cc1nc(CN2CCC23CCN(C(=O)c2ccco2)CC3)cs1` it was 30.15%; in that of `CC(C)CNC(=O)c1cn(C(C)C)cc2c(=O)[nH]nc1-2`, 55.52%. For the molecule `CC(O)CN1CCC(CNCc2cccc(C(F)(F)F)c2)CC1` (configuration not stated), the INHIBITION is listed as -32.84%.

Regarding `CC1CCc2nn(CCNC(=O)c3cccs3)c(=O)cc2C1` (configuration not stated), the INHIBITION came to 28.82%. The value for `COCCNC(=O)[C@H]1C[C@@](CC(C)C)(C(=O)O)N(C)[C@H]1c1cccnc1` was 20.32%.
